Experimental findings from PubChem BioAssay (Tox21) are described below.

Experiment [1] is described as follows: qHTS RealTime-Glo MT Cell Viability Assay in HepG2 cells - 40 hour (AID 1224870). Further: nearly all actives have a fitted effect of over 50% in size. The procedure, abridged: (§1)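 HepG2 cells mixed with RealTime-Glo MT reagents (NanoLuc plus cell-permeant prosubstrate) were seeded at 600 cells/well, incubated 5 h at 37 C/5% CO2, then pinned with compounds in DMSO; nonlytic luminescence tracked viability during 40 h treatment.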

Experiment [2] is described as follows: A CellTox Green Cytotoxicity Assay to monitor cytotoxicity in HEK293 cells - 40 hour (AID 1224871). Further: nearly all actives have a fitted effect of over 45% in size. Further: potency means the concentration at half of the fitted maximal effect. In a few lines: (§2)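 Homogeneous no-lysis format: HEK293 cell suspension mixed with CellTox Green reagent, seeded, incubated 5 h at 37 C/5% CO2, then dosed by pintool with compound in DMSO.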
Experiment [3] is described as follows: qHTS RealTime-Glo MT Cell Viability Assay in HEK293 cells - 16 hour (AID 1224872). Further: nearly all actives have a fitted effect of over 50% in size. Further: potency means the concentration at half of the fitted maximal effect. In a few lines: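 Nonlytic real-time viability readout: viable cells convert prosubstrate to NanoLuc substrate, giving luminescence proportional to live cell number. HEK293, 600 cells/well, compound added after 5 h, continuous culture at 37 C.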
The nature of experiment [4]: qHTS RealTime-Glo MT Cell Viability Assay in HepG2 cells - 8 hour (AID 1224873). Further: nearly all actives have a fitted effect of over 55% in size. In a few lines: as §1
For orientation: In qHTS, concentration-response curves come from the screen itself.

Experiment [5] is described as follows: qHTS RealTime-Glo MT Cell Viability Assay in HEK293 cells - 40 hour (AID 1224874). Further: nearly all actives have a fitted effect of over 50% in size. Further: potency means the concentration at half of the fitted maximal effect. The conditions noted are these: RealTime-Glo luminescence; max response: stronger effect = lower value. In a few lines: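 Measured as luminescence from the same continuously cultured HEK293 wells at successive time points (0, 8, 16, 24, 32, 40 h) after compound addition. Reagent present from seeding; dosing at 5 h; incubation 37 C.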

Experiment [6] is described as follows: A CellTox Green Cytotoxicity Assay to monitor cytotoxicity in HEK293 cells - 24 hour (AID 1224875). Further: nearly all actives have a fitted effect of over 45% in size. Further: potency means the concentration at half of the fitted maximal effect. In a few lines:
as §2

The nature of experiment [7]: A CellTox Green Cytotoxicity Assay to monitor cytotoxicity in HepG2 cells - 16 hour (AID 1224876). Further: nearly all actives have a fitted effect of over 45% in size. The procedure, abridged: (§3)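 Fluorescent DNA-binding dye, 600 HepG2 cells/well, 5 h preincubation then compound in DMSO; same plates read at 0–40 h, 37 C.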
Experiment [8] is described as follows: qHTS RealTime-Glo MT Cell Viability Assay in HepG2 cells - 32 hour (AID 1224877). Further: nearly all actives have a fitted effect of over 55% in size. The procedure, abridged:
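Luminescence read-out: viable HepG2 cells reduce a prosubstrate to a NanoLuc substrate, giving a signal proportional to live cell number. Reads taken at 0, 8, 16, 24, 32 and 40 h of compound exposure at 37 C.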

Experiment [9] can be described thus: A CellTox Green Cytotoxicity Assay to monitor cytotoxicity in HepG2 cells - 24 hour (AID 1224878). Further: nearly all actives have a fitted effect of over 45% in size. Further: potency means the concentration at half of the fitted maximal effect. In a few lines: as §3
The nature of experiment [10]: A CellTox Green Cytotoxicity Assay to monitor cytotoxicity in HepG2 cells - 40 hour (AID 1224879). Further: nearly all actives have a fitted effect of over 40% in size. Further: potency means the concentration at half of the fitted maximal effect. The procedure, abridged:
as §3

Where “and” joins values, the source holds several entries; their conditions need not be identical. Equal entries are not always repeated. Inconclusive results are not listed. More than one record can exist for a structure, and the calls need not agree. Calls of active or inactive are those of the source. The call rests on the fitted dose curve; in most records, active means well fitted curve in the direction sought with a large enough effect in the repeat runs; inconclusive means weak or mixed curves; inactive means no such curve, though single readings can be large; an effect the other way counts as inactive or inconclusive.
On the % scale 0 is the no-effect control and ±100 the full control effect.

Turning to `CCCCOCCOCCOC(=O)CCCCC(=O)OCCOCCOCCCC`, the Potency entry in [1], in [2], in experiment [3], in experiment [4], in experiment [6] and in experiment [7] was “inactive” throughout. The Potency result in [8], in experiment [9] and in experiment [10] was “inactive” each time. Also, the max response in [5] is 3.67% (inactive) and 5.42% (inactive).

For `CCC(C)C=O` (centres undefined), the Potency entry in experiment [1], in [2], in experiment [6], in experiment [7], in [8] and in experiment [10] was “inactive” throughout. The Potency result is “inactive and 6.92 µM (active)” in experiment [3]; 3.09 µM (active) in experiment [5]; “inactive and 21.9 µM (active)” in [9]. Also, in experiment [5], the max response was -3.52% (inactive).

For `CCc1ccc(O)cc1`, the Potency result in experiment [1], in experiment [2], in experiment [3], in experiment [4], in experiment [6] and in experiment [7] was “inactive” each time. Further, the Potency result in experiment [8], in experiment [9] and in experiment [10] was “inactive” in each case. In addition, the max response in experiment [5] is 3.14% (inactive) and 3.17% (inactive).

Consider `C=C(C)C(=O)OCCC[Si](OC)(OC)OC`, for which the Potency entry in experiment [1], in experiment [2], in experiment [3], in experiment [6], in experiment [7] and in experiment [8] was “inactive” in each case. The Potency result in experiment [9] and in experiment [10] was “inactive” each time. For the same compound, the max response in experiment [5] was 1.98% (inactive) and 0.0703% (inactive).

Regarding `CCCCCCCCC`, the Potency result in experiment [1], in experiment [2], in experiment [3], in experiment [6], in [7] and in [8] was “inactive” throughout. Moreover, the Potency entry in experiment [9] and in [10] was “inactive” throughout. Also, the max response in [5] was 9.17% (inactive) and -1.35% (inactive).

On to `O=Nc1ccc(O)cc1`, for which the Potency result in [1], in experiment [3], in [4], in experiment [6], in [7] and in [8] was “inactive” each time. The Potency entry in experiment [9] was “inactive”. In addition, the max response in experiment [5] was 2.25% (inactive).

With `NCCc1ccc(O)c(O)c1`, the Potency entry in experiment [1], in experiment [2], in experiment [3], in experiment [6], in [7] and in experiment [8] was “inactive” in each case. Further, the Potency result in experiment [9] is “inactive”. Further, in experiment [5], the max response is -0.912% (inactive) and 5.76% (inactive).

Turning to `O=C(O)c1cc(-c2ccccc2)nc2ccccc12`, the Potency result in experiment [1], in experiment [3], in [4], in [6], in experiment [7] and in [8] was “inactive” throughout. Besides, the Potency entry in experiment [9] is “inactive”. For the same compound, the max response in experiment [5] was -1.75% (inactive) and 4.47% (inactive).

Take `Cc1cc(O)cc(C)c1Cl`: the Potency entry in [1], in experiment [2], in [3], in experiment [6], in experiment [7] and in experiment [8] was “inactive” each time. Further, the Potency result in [9] and in [10] was “inactive” throughout. For the same compound, the max response in experiment [5] was -8.32% (inactive) and -0.996% (inactive).

Consider `CC1=CC[C@H]2C[C@@H]1C2(C)C`, for which the Potency entry in [1], in experiment [2], in [3], in experiment [6], in experiment [7] and in [8] was “inactive” throughout. The Potency entry in [9] and in experiment [10] was “inactive” in each case. Moreover, the max response in experiment [5] was 0.867% (inactive) and -1.12% (inactive).

As to `CC(C)(C)C(=O)C1C(=O)c2ccccc2C1=O`, the Potency entry in experiment [1], in [2], in [3], in [6], in [7] and in experiment [8] was “inactive” throughout. Besides, the Potency result in [9] was “inactive”. Besides, in experiment [5], the max response was -29.9% (inactive) and -11.1% (inactive). In addition, the Potency in experiment [10] is 54.4 µM (active) and inactive.

`Cc1ccc(C(=O)O)o1`: the Potency entry in experiment [1], in experiment [2], in experiment [3], in experiment [6], in experiment [7] and in experiment [8] was “inactive” throughout. Also, the Potency entry in [9] and in [10] was “inactive” each time. Besides, the max response in [5] was 2.67% (inactive) and -10.1% (inactive).

On to `CCCCC(CC)C(=O)OCCOCCOCCOC(=O)C(CC)CCCC` (centres undefined), for which the Potency entry in experiment [1], in experiment [2], in experiment [4], in experiment [6], in experiment [7] and in experiment [8] was “inactive” each time. For the same compound, the Potency entry in experiment [9] and in experiment [10] was “inactive” each time. In experiment [5], the max response was -28.2% (inactive).

Take `CN(C)c1cccc(O)c1`: the Potency entry in [1], in experiment [2], in [3], in [6], in experiment [7] and in experiment [8] was “inactive” throughout. In addition, the Potency result in [9] was “inactive”. In addition, the max response in experiment [5] was -0.0652% (inactive) and -21.5% (inactive).

Take `CC(=O)Nc1ccc(C(=O)O)cc1`: the Potency entry in experiment [1], in experiment [2], in [3], in [6], in experiment [7] and in experiment [8] was “inactive” each time. The Potency entry in experiment [9] and in [10] was “inactive” throughout. In addition, in [5], the max response was 0.373% (inactive) and -0.782% (inactive).

`Oc1ccc(OCc2ccccc2)cc1`: the Potency entry in experiment [1], in [2], in experiment [6], in experiment [7], in experiment [8] and in [9] was “inactive” throughout. Further, the Potency in experiment [3] is 957 nM (active) and inactive; in experiment [5], 1.2 µM (active). Further, in experiment [5], the max response was -10.3% (inactive).

Consider `CCCCNC(N)=O`, for which the Potency entry in [1], in experiment [3], in experiment [4], in experiment [6], in experiment [7] and in experiment [8] was “inactive” each time. Moreover, the Potency result in experiment [9] was “inactive”. The max response in [5] was 5.63% (inactive) and 4.35% (inactive).

In the case of `ClC1=C(Cl)C(Cl)(Cl)C(Cl)=C1Cl`, the Potency result in experiment [1], in experiment [7], in [8] and in experiment [9] was “inactive” in each case. Further, the Potency in experiment [2] was 12.4 µM (active) and 34.7 µM (active); in experiment [5], 34.9 µM (active); in experiment [6] it was 38.9 µM (active).

For the compound `Nc1nc2ncc(CNc3ccc(C(=O)N[C@@H](CCC(=O)O)C(=O)O)cc3)nc2c(=O)[nH]1`, the Potency result in experiment [1], in experiment [2], in experiment [3], in experiment [6], in experiment [7] and in experiment [8] was “inactive” throughout. The Potency entry in [9] was “inactive”. Moreover, the max response in experiment [5] is 21.4% (inactive) and 0.94% (inactive).

On to `COC(=O)c1ccc(C(=O)OC)cc1`, for which the Potency result in [1], in experiment [6], in experiment [7] and in experiment [8] was “inactive” each time. For the same compound, the Potency in experiment [2] was 15.7 µM (active) and inactive; in [3] it was 35.1 µM (active) and inactive; in experiment [5], 35.1 µM (active); in [9] it was 22.2 µM (active) and inactive. In [5], the max response was 0.23% (inactive).

For `O=c1c(-c2ccc(O)cc2)coc2cc(O)ccc12`, the Potency result in [1], in experiment [2], in experiment [3], in experiment [4], in [6] and in experiment [7] was “inactive” throughout. The Potency result in [8], in experiment [9] and in [10] was “inactive” in each case.
